PME-1 inh – blocks human protein phosphatase methylesterase 1; Q9Y570; recombinant PME-1, FP-Rh probe fluorescence polarization; inhibition, % at 5.9 µM; 0.53% of 320,000 active;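 active means inhibition above the campaign mean of all compounds plus 3 SD, cut at about 26% in these data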;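 further: competitive labeling of PME-1 active site by serine hydrolase directed probe; 0% = PME-1 with DMSO and 100% = wells lacking PME-1 enzyme; inhibitors block probe labeling so polarization falls and inhibition rises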
Target sequence (Q9Y570 whole entry, looked up): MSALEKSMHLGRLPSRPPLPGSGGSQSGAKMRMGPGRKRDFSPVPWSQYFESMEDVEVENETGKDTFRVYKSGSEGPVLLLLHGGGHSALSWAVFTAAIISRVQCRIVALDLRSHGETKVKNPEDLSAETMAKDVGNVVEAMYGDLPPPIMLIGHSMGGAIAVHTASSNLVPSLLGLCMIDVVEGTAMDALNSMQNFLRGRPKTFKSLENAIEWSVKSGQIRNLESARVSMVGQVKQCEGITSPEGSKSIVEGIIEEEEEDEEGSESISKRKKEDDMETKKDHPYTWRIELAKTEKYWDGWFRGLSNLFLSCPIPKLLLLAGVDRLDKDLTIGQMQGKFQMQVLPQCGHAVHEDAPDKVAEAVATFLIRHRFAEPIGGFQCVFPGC
GSTO1 counter – GSTO1 inhibition, counter-screen for RBBP9 inhibitors | 1.1% of 300,000 active | inhibition, % at 5.96 µM | P78417 | recombinant GSTO1, activity-based probe fluorescence polarization | AID 1974;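 active means inhibition above the campaign mean inhibition plus 3 SD, cut at about 35% in these data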;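 further: 0% = GSTO1-1 with DMSO and 100% = wells lacking GSTO1-1 enzyme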
LYPLA2 counter – LYPLA2 (human) inhibition in PME1 counter-screen; 0.38% of 320,000 active; inhibition, % at 5.9 µM; AID 2177; recombinant LYPLA2, FP-Rh probe fluorescence polarization;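 active means inhibition above the screen-wide mean plus 3 SD, limit set per campaign, cut at about 26% in these data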;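 further: 0% = LYPLA2 with DMSO and 100% = wells lacking LYPLA2 enzyme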
Target sequence (O95372 whole entry, looked up): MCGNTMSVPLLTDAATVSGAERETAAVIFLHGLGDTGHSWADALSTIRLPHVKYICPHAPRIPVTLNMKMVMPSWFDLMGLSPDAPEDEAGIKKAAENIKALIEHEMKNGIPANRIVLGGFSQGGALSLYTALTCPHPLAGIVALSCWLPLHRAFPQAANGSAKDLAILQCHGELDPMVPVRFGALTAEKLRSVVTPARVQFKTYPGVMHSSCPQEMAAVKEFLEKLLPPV
Fam108B counter – Fam108B inhibition, counter-screen for RBBP9 inhibitors; 0.33% of 300,000 active; AID 1947; inhibition, % at 9.51 µM; recombinant Fam108B, FP-Rh probe fluorescence polarization;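 active means inhibition above the screen mean inhibition plus 3 SD, computed separately per campaign, cut at about 18% in these data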;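 further: inhibitors lower polarization as less probe binds the enzyme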
LYPLA1 inh – LYPLA1 (human) inhibition in PME1 counter-screen. O75608. recombinant LYPLA1, FP-Rh probe fluorescence polarization. inhibition, % at 5.9 µM. 0.16% of 320,000 active;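 active means inhibition above the mean of all tested compounds plus 3 SD, set per campaign, cut at about 14% in these data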;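 further: inhibitors block serine hydrolase probe labeling of LYPLA1 so polarization falls; 0% = enzyme with DMSO and 100% = wells lacking LYPLA1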
PAD4 inh – blocks human protein arginine deiminase 4 | recombinant PAD4, RCA probe fluorescence polarization | inhibition, % at 6.36 µM | 0.41% of 330,000 active | AID 485272;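 active means percent inhibition above a cutoff equal to the mean of all tested compounds plus 3 SD, cut at about 15% in these data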;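 further: 0% = PAD4 with RCA probe and DMSO and 100% = probe without PAD4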
An asterisk follows results filed as active; . = not tested or not shown. An excerpt weighted towards active compounds, which were near 1.8% of everything screened.

SMILES | PME-1 inh | GSTO1 counter | LYPLA2 counter | Fam108B counter | LYPLA1 inh | PAD4 inh
Nc1c(C(=O)Nc2cccc(C(=O)O)c2)sc2nc3c(cc12)CCCC3 | 26.3* | -2.7 | 0.8 | 5.2 | -2.0 | -0.4
Cc1nc([N+](=O)[O-])cn1CC(=O)c1ccc(OC(F)(F)F)cc1 | -11.4 | -5.2 | 9.2 | -7.9 | -3.2 | -1.8
Cc1cc([N+](=O)[O-])cnc1N1CCOCC1 | 4.8 | 4.4 | 0.0 | -2.8 | -0.4 | 0.6
CC(C)c1ccc(NC(=O)CSc2n[nH]c(=O)n2C2CC2)cc1 | -3.4 | -2.2 | 5.3 | 2.1 | 2.3 | -4.4
COc1cccc(-c2ccc(C#N)c(=O)[nH]2)c1 | 9.2 | 5.1 | 2.4 | 2.6 | -1.3 | 1.1
COCCN(C(=O)CCC(=O)Nc1cc(C)on1)C(C(=O)NC1CCCC1)c1ccccc1C (stereo not drawn) | -0.1 | -6.0 | 2.1 | -1.5 | 1.2 | -2.5
CCCC(=O)c1ccc(N2CCN(C(=O)c3ccccc3)CC2)c(F)c1 | -0.9 | -0.1 | 15.5 | 2.7 | 4.3 | -0.9
CC(OC(=O)CSc1ccc([N+](=O)[O-])cc1)C(=O)NC1CC1 (stereo not drawn) | 8.0 | . | 2.2 | . | 2.5 | 1.4
CC(c1ccco1)N(C(=O)CSc1ccc(Br)cc1)c1ccccn1 (stereo not drawn) | -1.3 | 4.5 | 2.5 | 7.3 | 3.3 | -3.5
Cc1ccc(NC(=O)COn2nnc3ccc(S(=O)(=O)N(C)C)cc32)cc1F | -0.6 | 35.8* | -3.2 | -6.8 | -3.9 | 2.4
O=C(Nc1ccc(Cl)c(Cl)c1)C1CCCCC1 | -0.8 | -7.2 | 1.3 | -3.9 | -7.3 | -2.8
CCOC(=O)N1CCN(C(=O)COC(=O)c2ccc(O)cc2O)CC1 | -1.8 | -1.2 | -0.4 | -7.0 | -3.3 | -1.1
Oc1ccc(/C=N/Nc2cc(N3CCOCC3)nc(N3CCOCC3)n2)cc1O | -6.1 | 54.1* | -9.4 | 6.0 | -1.1 | -0.6
CCCCOC(=O)CSC1=C(C#N)C(c2ccccc2OCC)C(C#N)C(=O)N1 (stereo not drawn) | 2.8 | 10.1 | -2.8 | 5.6 | -3.7 | -1.0
CCOc1ccc2c(c1)OC(c1ccc(OC)cc1)(C(F)(F)F)NC2=O (stereo not drawn) | 4.7 | -0.9 | 3.6 | 4.0 | -1.4 | 0.6
COc1cccc(CC(NC(C)=O)C(=O)NC2CCN(S(=O)(=O)c3ccc(C)cc3)CC2)c1OC (stereo not drawn) | 0.9 | -0.6 | -6.3 | 1.1 | 2.2 | -4.2
OCCC1CN(Cc2cccn2-c2ncccn2)CCN1C1CCCC1 (stereo not drawn) | 0.4 | -4.4 | 3.0 | -0.1 | -0.5 | -2.6
CS(=O)(=O)c1ccc(NC(=O)CCN2C(=O)C3CC=CCC3C2=O)cc1 (stereo not drawn) | -2.2 | -1.6 | -3.1 | 3.3 | -1.9 | 0.8
Cc1nc2ccccc2c(=O)n1/N=C/c1ccccc1O | -16.2 | -1.1 | 4.2 | -0.7 | -2.2 | 3.9
COc1ccc(/C=N/Nc2cc(C)nc(-n3nc(C)cc3C)n2)cc1 | 32.8* | -2.3 | -1.3 | -1.5 | -2.6 | -1.2
CCOc1cc(C(c2c(C)[nH][nH]c2=O)c2c(C)[nH][nH]c2=O)ccc1O | 1.6 | 46.0* | 4.4 | -1.2 | 5.3 | -11.3
S=C(NCCNC(=S)Nc1ccccc1)Nc1ccccc1 | 32.8* | 7.6 | 8.9 | 1.7 | -0.3 | 2.8
O=C(NCCC1=CCCCC1)C1CCN(S(=O)(=O)c2cccs2)CC1 | 28.5* | -2.1 | 0.4 | -0.7 | 0.6 | 1.3
Cc1ccc2c(c1)sc[n+]2Cc1ccccc1 | 3.0 | 0.9 | -2.1 | 2.8 | 0.2 | 21.9*
Cn1c(=NC(=O)CCS(=O)(=O)c2ccccc2)sc2cc(F)ccc21 | 5.6 | 3.3 | 7.7 | 3.6 | 3.5 | 5.8
SMILES | PME-1 inh | GSTO1 counter | LYPLA2 counter | Fam108B counter | LYPLA1 inh | PAD4 inh
Cc1ccc(OC(=O)c2sc(Cl)nc2C)cc1C | -7.2 | 35.5* | 8.9 | 4.8 | 2.1 | 3.6
CN(C)S(=O)(=O)c1cccc(NC(=O)c2cc([N+](=O)[O-])ccc2N2CCCCC2)c1 | 45.7* | . | 0.4 | . | -4.2 | 2.7
NS(=O)(=O)c1ccc2c(c1)C1C=CCC1C(C1CC=CCC1)N2 (stereo not drawn) | 18.1 | 36.5* | 0.4 | 14.5 | -10.3 | -7.2
O=C(COC(=O)CCCN1C(=O)c2cccc3cccc(c23)C1=O)Nc1ccc(Cl)cc1 | 30.3* | -5.2 | 20.6 | 1.2 | 5.9 | 2.2
Cc1cccc(NC(=O)CCCN2C(=O)C(c3ccccc3)Oc3cccnc32)c1C (stereo not drawn) | 5.4 | -1.4 | 3.6 | -4.2 | -0.9 | 1.1
Cc1ccc(N/C=C(/C#N)c2ccsc2)cc1 | 10.2 | -4.7 | -0.1 | 3.8 | 0.7 | -0.7
O=C1C=C(O)c2c(O)cc(O)c(O)c2C1=O | 10.3 | 72.8* | 9.2 | 15.8 | 0.3 | -13.1
CC[C@]12c3[nH]c4cc(-c5ccco5)ccc4c3CCN1C(=O)[C@@H](CC(=O)NCCCn1ccnc1)C[C@@H]2C(=O)N1CCN(C(=O)c2ccco2)CC1 | . | . | . | . | . | 3.5
CCN1/C(=C/C=C/c2oc3ccc4ccccc4c3[n+]2CC)Oc2ccc3ccccc3c21 | -56.6 | -34.5 | -33.2 | 117.8* | 57.7* | -73.4
CCNc1ccc(Br)cc(C(=O)/C=C/c2ccc(Cl)cc2)c1=O | 9.9 | 7.2 | 4.1 | 10.5 | -0.5 | -0.6
CCCCCCC(=O)N1CCC(c2nc3c(nnn3Cc3ccccc3Cl)c(=O)[nH]2)CC1 | 26.8* | -2.8 | 38.5* | -3.4 | 6.9 | -1.7
COc1cccc2c(N/N=C/c3ccccc3)cc(C)nc12 | -0.8 | 2.2 | -2.4 | -0.2 | -1.5 | -3.2
CC(=O)Nc1ccc(S(=O)(=O)Nc2ccc3c(c2)CCC3)cc1 | 3.3 | 34.9* | -4.2 | -0.1 | -0.2 | 2.7
Fc1ccc2[nH]c3c(N4CCN(c5ccccc5)CC4)ncnc3c2c1 | 45.5* | 0.8 | 1.2 | 16.3 | 0.3 | -1.5
Cc1ccc(C2C(C#N)=C(N)Oc3n[nH]c(-c4ccccc4)c32)o1 (stereo not drawn) | -1.5 | 45.2* | -1.2 | 4.7 | -1.2 | -14.2
CC(C)S(=O)(=O)c1csc(NC(=O)Nc2cccc([N+](=O)[O-])c2)c1Cl | 27.6* | -31.6 | -6.9 | -14.3 | -10.3 | -1.6
COc1ccccc1-c1c(C#N)c(N)nc2c1CCc1ccccc1-2 | 40.3* | 17.8 | -13.3 | -1.5 | -8.5 | -14.0
O=c1cc(O)n(C2CCCCCC2)c(=O)[nH]1 | -11.4 | 36.3* | -4.2 | -4.3 | -1.4 | -1.3
COC1=C(Nc2ccccc2)C(=O)c2ccccc2C1=O | 15.8 | 48.6* | 2.7 | 5.6 | 2.6 | -12.1
CS(=O)(=O)N1N=C(c2ccccc2)CC1c1ccc2c(c1)OCO2 (stereo not drawn) | 28.0* | 2.8 | -11.4 | -7.2 | -8.9 | -10.4
CC(CC(=O)O)Nc1ccccc1O (stereo not drawn) | 7.3 | 48.3* | -2.0 | 0.7 | 0.8 | -5.0
Cc1ccc(Nc2nnc(SC/C(O)=C(\C#N)c3nc4ccccc4[nH]3)s2)c(C)c1 | 64.2* | -3.0 | -3.7 | 18.1 | -7.9 | -7.0
CCc1ccc(NC(=O)Nc2cccs2)cc1 | 34.4* | 19.1 | 9.5 | 3.2 | -4.0 | -4.4
